Source: ChEMBL document CHEMBL2218924, “A broad activity screen in support of a chemogenomic map for kinase signalling research and drug discovery” (Biochem J, 2013)

Target: Insulin-like growth factor 1 receptor (Homo sapiens) (UniProt P08069)
Details: at 1 µM

Chain of Insulin-like growth factor 1 receptor (Homo sapiens) (P08069 31-736 limits assumed): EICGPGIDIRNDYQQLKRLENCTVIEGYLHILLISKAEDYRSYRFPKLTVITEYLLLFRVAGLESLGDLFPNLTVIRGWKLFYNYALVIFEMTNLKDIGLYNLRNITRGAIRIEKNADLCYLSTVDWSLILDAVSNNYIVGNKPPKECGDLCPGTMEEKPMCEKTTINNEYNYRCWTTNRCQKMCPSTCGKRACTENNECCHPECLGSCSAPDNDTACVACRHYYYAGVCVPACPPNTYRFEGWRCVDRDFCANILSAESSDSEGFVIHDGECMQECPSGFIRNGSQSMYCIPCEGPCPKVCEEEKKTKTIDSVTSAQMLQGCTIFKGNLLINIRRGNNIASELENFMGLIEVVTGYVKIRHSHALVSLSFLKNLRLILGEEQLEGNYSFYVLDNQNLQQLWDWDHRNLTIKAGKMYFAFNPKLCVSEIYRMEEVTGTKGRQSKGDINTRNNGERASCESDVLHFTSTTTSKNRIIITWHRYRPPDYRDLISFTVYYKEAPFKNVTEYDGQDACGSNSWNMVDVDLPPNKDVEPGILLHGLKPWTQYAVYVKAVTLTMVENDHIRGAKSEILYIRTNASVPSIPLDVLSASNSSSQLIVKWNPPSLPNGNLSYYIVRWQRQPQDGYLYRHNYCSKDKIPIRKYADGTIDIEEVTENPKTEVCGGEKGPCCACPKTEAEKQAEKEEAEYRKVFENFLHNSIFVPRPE
Chain of Insulin-like growth factor 1 receptor (Homo sapiens) (P08069 741-1367 limits assumed): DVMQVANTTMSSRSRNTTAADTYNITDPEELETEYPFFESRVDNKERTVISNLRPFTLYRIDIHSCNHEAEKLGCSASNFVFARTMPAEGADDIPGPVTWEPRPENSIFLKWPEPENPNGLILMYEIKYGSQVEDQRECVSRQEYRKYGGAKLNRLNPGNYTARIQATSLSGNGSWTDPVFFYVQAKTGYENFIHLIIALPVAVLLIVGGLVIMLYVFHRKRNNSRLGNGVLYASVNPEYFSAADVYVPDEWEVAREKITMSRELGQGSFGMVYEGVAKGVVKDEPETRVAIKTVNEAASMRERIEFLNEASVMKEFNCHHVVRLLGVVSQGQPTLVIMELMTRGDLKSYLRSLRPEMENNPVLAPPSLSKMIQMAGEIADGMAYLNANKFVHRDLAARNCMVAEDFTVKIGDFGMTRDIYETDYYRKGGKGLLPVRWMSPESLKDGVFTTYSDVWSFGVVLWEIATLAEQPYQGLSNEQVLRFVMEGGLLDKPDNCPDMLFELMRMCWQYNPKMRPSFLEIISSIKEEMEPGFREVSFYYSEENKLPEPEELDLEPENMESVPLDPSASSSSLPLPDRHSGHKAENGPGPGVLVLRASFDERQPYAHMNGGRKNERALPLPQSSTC

| Structure (SMILES) | residual activity [%] |
| --- | --- |
| CC(C)[C@H](CO)Nc1nc(Nc2cc(N)cc(Cl)c2)c2ncn(C(C)C)c2n1 | 118 |
| O=C1NC(=O)c2c1c1c3ccccc3[nH]c1n1cncc21 | 9 |
| CC(C)(C)c1nc2c3ccc(F)cc3c3c(=O)[nH]ccc3c2[nH]1 | 119 |
| Nc1ncnc2c1c(-c1ccc(Oc3ccccc3)cc1)cn2C1CCCC1 | 127 |
| Oc1cccc(-c2nc(N3CCOCC3)c3oc4ncccc4c3n2)c1 | 131 |
| CC(C)c1nn(-c2c(Cl)cccc2Cl)c2nc(Cc3ccc(OCCO)cc3)[nH]c(=O)c12 | 135 |
| O=C1C(Cl)=C(N2C(=O)CCC2=O)C(=O)c2ccccc21 | 93 |
| N#C/C(=C1/Nc2ccccc2S1)c1ccnc(NCCc2cccnc2)n1 | 143 |
| O=C(CCCc1ccc(-c2ccccc2F)cc1)Nc1ccc(O)cc1 | 104 |
| CC(C)(C)n1nc(Cc2cccc3ccccc23)c2c(N)ncnc21 | 142 |
| c1ccc(-c2cnc(Nc3ccc(OCCN4CCCC4)cc3)s2)cc1 | 119 |
| Nc1ncnc2c1cnn2-c1ccccc1 | 140 |
| COc1ccc2c(c1)c(C1=C(c3c[nH]c4ccccc34)C(=O)NC1=O)cn2CCCN(C)C | 134 |
| CCN(CC)CCNC(=O)c1c(C)[nH]c(/C=C2\C(=O)Nc3ccc(Cl)cc32)c1C | 135 |
| O=C(c1cc2cc(O)ccc2[nH]1)c1cc2cc(O)ccc2[nH]1 | 65 |
| COc1cc2nccc(Oc3ccc(NC(=S)NC(=O)c4ccccc4C)cc3)c2cc1OC | 120 |
| NC(=O)Nc1sc(-c2ccc(F)cc2)cc1C(N)=O | 82 |
| COc1ccc(Cl)cc1NC(=O)Nc1cc(C)nc2ccccc12 | 147 |
